# Experimental data published in PubChem BioAssay AID431 (Sanford-Burnham Center for Chemical Genomics, 2006).
# The campaign covered roughly 63,000 compounds. About 1,100 (1.7%) were called active. The sample holds actives, similar compounds and a random draw of the others, so the mix is not that of the screen.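 The calls were made as follows: active = compounds whose percent cytotoxicity in the single-dose primary screen, scaled between solvent and toxic-drug controls, exceeds 50; inactive = the rest.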 Potency and affinity values are given separately.
# Assay: viability loss of HPDE-C7K cells – cell-based, fluorescence, HTS, primary screen (AID 431);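 also: 0% = DMSO solvent wells and 100% = doxorubicin-treated wells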
# Settings: HPDE-C7K KRASV12 cells, Alamar Blue viability, 48 h; at 10 µM; stronger effect = higher value
row,Structure (SMILES),cytotoxicity
1,COc1ccc(CCCc2nnc(SCC(=O)Nc3nccs3)n2C)cc1C,-0.1% (inactive)
2,Cc1ccc(NC(=O)CSc2nccc(=O)[nH]2)c(S(=O)(=O)N2CCOCC2)c1,2.7% (inactive)
3,CC1Cc2nc(SCC(=O)NCc3ccco3)n(-c3ccccc3)c(=O)c2S1 (configuration not stated),3.1% (inactive)
4,C/C=C(\CS(=O)(=O)c1ccccc1)S(=O)(=O)c1ccccc1,42.2% (inactive)
5,O=C1c2[nH]nc(-c3ccccc3O)c2C(c2cccc(Cl)c2)N1CC1CCCO1 (configuration not stated),38.2% (inactive)
6,COC(=O)c1ccc(Oc2cc(C)nc(SC)n2)cc1,53.4% (active)
7,CCS(=O)(=O)N1CCN(c2cccc(C)c2C)CC1,-2.5% (inactive)
8,COc1cc(C2C(C(=O)OC(C)C)=C(C)Nc3[nH]c(=O)[nH]c(=O)c32)ccc1O (configuration not stated),-5.8% (inactive)
9,CCOC(=O)N1CCN(c2ncnc3c2[nH]c2ccc(OC)cc23)CC1,18.4% (inactive)
10,Cc1nc(SCc2cccc(F)c2)[nH]c(=O)c1C#N,-15.2% (inactive)
11,OCCN1CCN(C(c2cccs2)c2ccc3cccnc3c2O)CC1 (configuration not stated),83.8% (active)
12,CC1CCCCN1S(=O)(=O)c1ccc2c(c1)oc(=O)n2CC(=O)O (configuration not stated),-0.1% (inactive)
13,COc1ccc(-n2nnnc2S(=O)(=O)Cc2ccc(C(=O)O)cc2)cc1,2.6% (inactive)
14,COc1cccc(CNC(=O)C2CCN(C(=O)N(C)C)CC2)c1,-6.1% (inactive)
15,O=C(NCc1ccccn1)c1ccc(/C=N/O)nc1,0.9% (inactive)
16,CCOC(=O)N1CCN(C(=O)CCc2nc3sc4c(c3c(=O)[nH]2)CCCC4)CC1,4.1% (inactive)
17,CCCCOc1ccc(-c2c(C#N)c(N)nc(SCC(N)=O)c2C#N)cc1,105% (active)
18,CC(=O)C1=C(C)NC(SCC(=O)c2cc(Cl)ccc2Cl)=C(C#N)C1c1ccco1 (configuration not stated),60.7% (active)
19,CCCCCC/C(=N/O)c1ccccn1,51.6% (active)
20,N#C/C(=C(/O)CN1CCOCC1)c1nc2ccccc2s1,3% (inactive)
21,O=C(COCCOCC(=O)N(c1ccccn1)C1CCCCC1)N(c1ccccn1)C1CCCCC1,-24% (inactive)
22,Cc1ccc(S(=O)(=O)NCC(=O)OCC(=O)c2cccs2)cc1,4.8% (inactive)
23,CCOc1ccccc1N1CC(O)=C(c2nc3ccccc3s2)C1=N,64.8% (active)
24,COc1ccccc1CCC(=O)Nc1nc2ccccc2[nH]1,3.7% (inactive)
25,Cc1ccc2[nH]c3c(N4CCCCCC4)ncnc3c2c1,30.4% (inactive)

row,Structure (SMILES),cytotoxicity
1,c1ccc(-n2nnnc2SCCCSc2nc3ccccc3s2)cc1,2% (inactive)
2,CC1(C)CC(=O)C(C=NCC2CCCO2)=C(O)C1 (configuration not stated),-19.7% (inactive)
3,Cc1ccc2nc(N3CCN(C(=O)c4cccs4)CC3)c(C#N)cc2c1,2% (inactive)
4,CN(C)CC(C(=O)c1ccccc1)c1ccccc1 (configuration not stated),100% (active)
5,CSc1ccc(S(=O)(=O)Nc2ccc(N3CCOCC3)c(Cl)c2)cc1,-2.9% (inactive)
6,COc1ccc(CC(=O)Nc2c3c(nn2-c2cccc(C)c2C)CS(=O)C3)cc1OC (configuration not stated),0.8% (inactive)
7,CCOC(=O)C(Cc1ccccc1)C(=O)Nc1nccs1 (configuration not stated),15.3% (inactive)
8,COc1ccc(S(=O)(=O)NC2CC3CCC2C3)cc1Cl (configuration not stated),5% (inactive)
9,COc1ccc(CCNS(=O)(=O)c2ccc3c(c2)OCCO3)cc1OC,-28.8% (inactive)
10,CN1CCN(Cc2cc(COCc3ccccc3)c3cccnc3c2O)CC1,4.8% (inactive)
11,CCOC(=O)c1ccccc1NC(=O)COC,-2.8% (inactive)
12,O=C(Nc1ccc(N2CCOCC2)c(Cl)c1)c1ccco1,-11.5% (inactive)
13,Cc1ccc(OCC(=O)NCCO)cc1C,9.8% (inactive)
14,COc1cc(-c2ccccc2)nc(N)n1,7.6% (inactive)
15,COCCCNC(=O)CCn1c(=O)c2ccccc2n(CC(=O)Nc2ccccc2C)c1=O,1.7% (inactive)
16,CC(C)Oc1cccc(C(=O)Nc2ccccc2N2CCOCC2)c1,-2.7% (inactive)
17,CN1C(=O)CC(N2CCN(CC(=O)N3CCCC3)CC2)C1=O (configuration not stated),-1.8% (inactive)
18,CCOC(=O)c1nc(-c2ccc3c(c2)OCO3)[nH]c1C,5.4% (inactive)
19,COCCn1c(C)cc(C(=O)CSc2nnc(-c3cccnc3)n2-c2ccccc2F)c1C,-8% (inactive)
20,CCC(C)(C)n1nnnc1C(c1cc2ccc(OC)cc2[nH]c1=O)N1CCc2ccccc2C1 (configuration not stated),35% (inactive)
21,COc1cc(SC)ccc1C(=O)Nc1ccccc1C#N,28.3% (inactive)
22,COC(=O)c1c(NC(=O)c2ccoc2C)sc2c1CCC2,-18% (inactive)
23,O=S(=O)(c1ccc(F)cc1)N1CCC(N2CCN(c3ccccc3)CC2)CC1,16.8% (inactive)
24,OC1C[N+]2(CCCCC2)C1,-0.4% (inactive)
25,CN(C)S(=O)(=O)c1ccc(S(=O)(=O)Nc2ccc3c(c2)oc2ccccc23)cc1,-0.2% (inactive)

row,Structure (SMILES),cytotoxicity
1,CCCCn1nnnc1NCc1cccc(OC)c1OC,12.8% (inactive)
2,CCn1c(SCC(=O)Nc2ccc3c(c2)c2ccccc2n3CC)nnc1-c1ccco1,57.1% (active)
3,C=C(C)COc1ccc(-c2nc(N)ncc2Oc2ccccc2OCC)c(O)c1,18.1% (inactive)
4,O=S1(=O)Nc2c(ccc3cccnc23)-c2ccccc21,86% (active)
5,O=C(c1ccc(Cn2cc(Cl)cn2)cc1)N1CCN(c2ccccc2)CC1,4.2% (inactive)
6,Cc1cc2nc(NC3=NCN(Cc4ccc5c(c4)OCO5)CN3)nc(C)c2cc1C,90% (active)
7,CCOC(=O)CN(Cc1ccccc1)S(=O)(=O)c1ccc(NC(C)=O)cc1,8.6% (inactive)
8,CCOc1c(OC)cccc1C1CC(=O)Nc2cc3c(cc21)OCCO3 (configuration not stated),8.9% (inactive)
9,Cc1ccccc1-c1nn2c(-c3ccccc3)nnc2s1,11.2% (inactive)
10,CCc1ccc2c(COn3nnc4ccc(S(=O)(=O)N(C)C)cc43)cc(=O)oc2c1,62% (active)
11,c1ccc(C(CN2CCOCC2)c2ccccc2)cc1,-15.2% (inactive)
12,Cc1cc(C(=O)CN2C(=O)NC(C)(c3cccc(Br)c3)C2=O)c(C)n1Cc1ccco1 (configuration not stated),17% (inactive)
13,CCC(C)OC(=O)c1[nH]c2c(c1C)C(=O)CC(c1ccc(N(C)C)cc1)C2 (configuration not stated),4.6% (inactive)
14,Cc1cc(NC(=O)C23CCC(C)(C(=O)O2)C3(C)C)no1 (configuration not stated),1.7% (inactive)
15,O=c1[nH]c(=O)n([C@H]2C[C@H](O)[C@@H](CO)O2)cc1F,55.6% (active)
16,CCn1cc(C(=O)NCC2CCCO2)c(=O)c2cc(S(=O)(=O)N(C)C3CCCCC3)ccc21 (configuration not stated),13.1% (inactive)
17,Clc1ccc(SCCn2ccnc2)cc1,-7.6% (inactive)
18,CCOc1ccc(C2=Nn3c(nnc3-c3ccc(OC)cc3)SC2)cc1,40.7% (inactive)
19,Cc1cc(C(=O)Nc2sc(C)c(C)c2C#N)no1,-0.7% (inactive)
20,CCOC(=O)C1=C(N)Oc2cc(C)oc(=O)c2C1c1cccnc1 (configuration not stated),4.4% (inactive)
21,CN(C)S(=O)(=O)n1cnc(-c2ccccc2)c1-c1ccccc1,-11.5% (inactive)
22,CC[C@]1(O)C[C@@H]2CN(CCc3c([nH]c4ccccc34)[C@@](C(=O)OC)(c3cc4c(cc3OC)N(C)[C@H]3[C@@](O)(C(=O)OC)[C@H](OC(C)=O)[C@]5(CC)C=CCN6CC[C@]43[C@@H]65)C2)C1,74.9% (active)
23,Cc1ccc(-c2c(C)c(-c3ccc(F)cc3)nc(N)c2C#N)o1,19.3% (inactive)
24,c1ccc(-n2nnnc2Sc2n[nH]c(-c3ccncc3)n2)cc1,-8.6% (inactive)
25,CCOC(=O)N1CCN(C2=CC(=O)OC23CCCCC3)CC1,3.3% (inactive)

row,Structure (SMILES),cytotoxicity
1,Cc1cc2n(n1)C(c1ccc(N(C)C)cc1)Nc1ccccc1-2 (configuration not stated),23.5% (inactive)
2,CC1CCN(C(=O)CSc2nc(N)cc(N)n2)CC1,-11.1% (inactive)
3,Cc1cccc(-n2ncc3c(NCc4ccco4)ncnc32)c1,69.2% (active)
4,CN(C)c1ccc(-c2nn3c(-c4ccc(Cl)cc4)nnc3s2)cc1,-7.1% (inactive)
5,Cc1[nH]c2ccc(-c3nnc(SCC(=O)N4CCCc5ccccc54)o3)cc2c1C,2.9% (inactive)
6,CNC(=O)c1ccc(N(Cc2ccccc2C)S(C)(=O)=O)cc1,2.8% (inactive)
7,CC(O)c1ccc2c(c1)OCCOCCN(C)CCOCCO2 (configuration not stated),-3.4% (inactive)
8,CCn1c(SCC(=O)Nc2nc(-c3ccccc3)cs2)nnc1-c1ccccc1,23.1% (inactive)
9,Cc1cccc(C(=O)NC2CC3CCCC(C2)N3C(=O)NC2CCCCC2)c1 (configuration not stated),-1.9% (inactive)
10,CC(=O)c1ccc(C(=O)Nc2ccc(N3CCOCC3)cc2)cc1,-18.3% (inactive)
11,CN(C)c1nc(N)nc(CSc2nnnn2C)n1,8.9% (inactive)
12,O=C(CSc1ncc(-c2ccc(F)cc2)[nH]1)Nc1cccc(O)c1,25.6% (inactive)
13,Cc1cc(C)n(S(=O)(=O)Cc2ccccc2)n1,-3.7% (inactive)
14,c1csc(-c2cnc3ccccc3n2)c1,3.7% (inactive)
15,CC1CCN(CCNC(=O)C2CCCN(S(=O)(=O)c3cccc4nonc34)C2)CC1 (configuration not stated),-4.5% (inactive)
16,CCc1cccc(CC)c1N(COC)C(=O)Cn1c(CO)nc2ccccc21,-6.1% (inactive)
17,COc1ccc(-c2cc(C(F)(F)F)nc(NC3CCCC3)n2)cc1OC,8.8% (inactive)
18,CCOc1cc(-c2nc(-c3ccc(C)nc3OC)no2)cc(OCC)c1OCC,-15% (inactive)
19,C=CCOC(=O)C1=C(C)NC(SCC(=O)N(CC)CC)=C(C#N)C1c1ccco1 (configuration not stated),-4.1% (inactive)
20,Fc1ccc(-c2cc3nc(-c4ccccc4)cc(N4CCN(CCN5CCOCC5)CC4)n3n2)cc1,44.9% (inactive)
21,CN1CCN(c2nc(-c3cccs3)cc(C(F)(F)F)n2)CC1,3.2% (inactive)
22,N#CCCN1CCN(S(=O)(=O)c2ccc(S(=O)(=O)N3CCCCCC3)cc2)CC1,0.7% (inactive)
